Screening data (PubChem BioAssay)
Most compounds without a hit are left out; they make up all but 19% or so of the library.
KB-3-1 cytotox – KB-3-1 parental cell cytotoxicity; KB-3-1 viability, CellTiter-Glo ATP luminescence, 72 h; Potency, µM (top dose mostly 46.1 µM), hits mostly cytotoxic; 400,000 compounds, 1.4% hits; AID 1347075; further: nearly all actives have a fitted effect of over 60% in size
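Using CellTiter-Glo luminescence, growth of non-resistant KB-3-1 adenocarcinoma cells is assessed 72 h after pin-tool compound addition at 37 °C. Normalized responses across the concentration series yield fitted curves.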
KB-V1 cytotox – kills drug-selected multidrug resistant KB-V1 cells; KB-V1 MDR cells viability, CellTiter-Glo, 72 h; Potency, µM (series often up to 46.1 µM), actives largely listed as cytotoxic; 400,000 compounds, 3.4% hits; AID 1347076; further: nearly all actives have a fitted effect of over 60% in size
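KB-V1 cells (P-gp-expressing MDR subline of KB-3-1) in phenol-red-free DMEM with 10% FBS were exposed to library compounds over a concentration series for 72 h at 37 degrees C. Viability read by CellTiter-Glo luminescence; concentration-effect curves fitted after normalization.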
TDP1 cell CPT – growth inhibition of DT40 Tdp1-/-;hTDP1 cells with camptothecin (screen for TDP1 inhibitors); AID 686979; chicken DT40 Tdp1-/-;hTDP1 cells + 20 nM CPT, ATP luminescence, 48 h; 420,000 compounds, 12% hits; Potency, µM (series often up to 46.2 µM), for inactives: at the top dose activity change, negative = growth inhibition, most hits filed as inhibitors; further: nearly all actives have a fitted effect of over 55% in size
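Chicken DT40 Tdp1-/- cells stably complemented with human TDP1 were seeded at 400 cells/well in medium containing 20 nM camptothecin, exposed to pin-transferred compounds, and grown at 37 °C for at least 48 hr. Viability was read as ATP luminescence.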
HT1080NT lethal – kills 2HG-producing HT-1080-NT fibrosarcoma cells. HT-1080-NT fibrosarcoma viability, CellTiter-Glo ATP luminescence, 48 h. Potency, µM (top dose mostly 46.1 µM), without a hit: top-dose activity, negative = less viability, actives largely listed as cytotoxic. 360,000 compounds, 1.6% hits;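 further: NT is the 2HG producing partner of a matched IDH1 knockdown line; 0% = DMSO-treated cells and -100% = media-only wells without cells; nearly all actives have a fitted effect of over 55% in size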
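HT-1080-NT fibrosarcoma cells (2HG-overproducing), 750 cells/well in RPMI with 5% FBS, dosed after 2 h and incubated 48 h at 37C. CellTiter-Glo luminescence normalized to DMSO and no-cell wells; concentration-response curves fitted and classed.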
DT40 TDP1 no CPT – qHTS for Inhibitors of human tyrosyl-DNA phosphodiesterase 1 (TDP1): qHTS in cells in absence of CPT; Potency, µM (highest dose often 46.2 µM), without a hit: at the highest dose activity change, negative = growth inhibition, usual class: inhibitors; 420,000 compounds, 15% hits; DT40 Tdp1-/- hTDP1 cells, no CPT, ATP luminescence, 48 h; AID 686978, 2013; further: nearly all actives have a fitted effect of over 55% in size
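Stably hTDP1-transfected Tdp1-null chicken DT40 cells were treated with library compounds minus camptothecin and grown for at least 48 hr at 37 °C, after which cellular ATP was quantified by luminescence.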
HT1080 IDH1KD tx – HT-1080 IDH1 knockdown cell toxicity (counter line); HT-1080 IDH1 knockdown viability, ATP luminescence, 48 h; Potency, µM (titrated, usually from 46.1 µM), for inactives: at the top dose activity, negative = toxicity, actives largely listed as cytotoxic; 360,000 compounds, 2% hits;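 further: 0% = DMSO wells and -100% = cell-free medium wells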
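HT-1080-IDH1KD cells (IDH1 knocked down), 750/well in RPMI with 5% FBS, treated with compound 48 h at 37 degrees C. Viability by CellTiter-Glo luminescence, normalised to DMSO and no-cell wells; concentration-response curves classed.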
Active calls of the source: *; i = inactive; ? = inconclusive; . = no result given; [ ] = another dose, or the depositor's remark. The call rests on the fitted dose curve; in most records, active means well fitted curve in the direction sought with a large enough effect; inconclusive means small, poorly fitted or top-dose-only effect, or another doubt; inactive means no such curve, though single readings can be large; an effect the other way counts as inactive or inconclusive. Unless noted, on the % scale 0 is the no-effect control and ±100 the full control effect; potency means the concentration at half of the fitted maximal effect.

SMILES	KB-3-1 cytotox	KB-V1 cytotox	TDP1 cell CPT	HT1080NT lethal	DT40 TDP1 no CPT	HT1080 IDH1KD tx
CSc1ccc(CN(C)C(=O)COc2ccc(C(=O)c3ccccc3)cc2)cc1	21µM*	9.2µM*	?	?	15µM*	12µM*
O=C(COc1cccc(F)c1)Nc1nc(-c2ccccn2)cs1	?	?	5.2µM*	-21%	2.6µM*	?
O=C(Nc1ccc(F)c(Cl)c1)C1CCCN(c2ncnc3onc(-c4ccc(F)cc4)c23)C1 (stereo unspecified)	i	i	-80%	.	15µM*	.
CCOc1ccc(C(C(=O)NC2CCCC2)N(CCCO)C(=O)c2ccc(-c3ccccc3)[nH]2)cc1 (stereo unspecified)	i	i	21µM*	?	18µM*	?
Clc1cccc(/C=N/Nc2nnc(Cl)c3ccccc23)c1	i	i	?	?	-24%	-11%
O[C@@H]1CN(Cc2cccs2)[C@@H](c2ccc(Cl)cc2)C[C@H]1n1cc(-c2ccc(F)cc2)nn1	i	?	?	?	23µM*	-24%
Cc1c(NS(=O)(=O)c2cccc(C(=O)OCC(=O)N(C)C3CCCCC3)c2)c(=O)n(-c2ccccc2)n1C	i	i	-18%	-3%	-11%	-2%
Cc1ccc(-c2nc(CN(C)Cc3cccc4cnccc34)c(C)o2)s1	i	i	?	-1%	21µM*	-13%
Cc1cccc(-n2nnnc2SCC(=O)c2cc(C)n(CC3CCCO3)c2C)c1 (stereo unspecified)	i	?	-1%	-18%	?	-4%
COc1ccccc1/C=C/C=N/NC(=O)c1cc(-c2ccc(C)o2)[nH]n1	i	?	?	?	?	?
Cc1cccc(N2CCN(C(=O)c3ccc(N4CCCC4=O)cc3)CC2C)c1 (stereo unspecified)	i	i	?	-4%	?	-15%
CC(C)(C)C(=O)Nc1nnc(COc2ccc(Cl)cc2)s1	i	i	-4%	-26%	?	?
Fc1ccc(Nc2c(-c3c[nH]c4ccccc34)nc3ccccn23)cc1	i	i	16µM*	.	21µM*	.
CC(Oc1ccccc1)C(=O)Nc1nnc(C2CCCCC2)s1 (stereo unspecified)	i	?	?	7%	?	6%
Cc1ccc(N2C(=O)c3cccc4c(N5CCN(C)CC5)ccc(c34)C2=O)c2cccnc12	i	i	?	?	?	11µM*
O=C(COC(=O)c1ccc(S(=O)(=O)NCc2ccco2)cc1)Nc1ccc(Cl)cn1	i	i	2%	16%	8%	14%
CCOc1ccc(Nc2nc(C)c(NC(=O)c3cccc(OC)c3)c(Nc3ccc(OCC)cc3)n2)cc1	i	i	1.5µM*	.	2.3µM*	.
CC1Oc2ccccc2N(CC(=O)NCCc2ccccc2)C1=O (stereo unspecified)	i	16µM*	-6%	0%	-21%	-2%
COCCNC(=O)C[C@@H]1C[C@H]2c3cc(NC(=O)Nc4ccc(F)cc4)ccc3O[C@H]2[C@H](CO)O1	?	?	?	-3%	8.2µM*	3%
COc1cccc(Nc2nn3c(=O)c4ccccc4nc3s2)c1	i	i	.	.	.	.
Cc1ccc(O)c(Nc2nc3ccccc3c3nncn23)c1	i	i	?	.	9.2µM*	.
Cc1nc2ccc(F)cc2cc1C(=O)NCc1ccco1	i	i	-25%	16%	-22%	14%
Cc1ccccc1Nc1nnc(-c2ccc(C(=O)NCCO)cc2)c2ccccc12	i	i	-23%	11%	-36%	-5%
